This is an account of results in PubChem BioAssay (NCI).

About 83,000 compounds went through this panel and 20% of them were active in at least one assay; those are over-represented in the sample as a whole.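 96-well plates, one dose, 48 hours. Percent growth reported; active if below 10.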 Calls of active or inactive are those of the source.

For the assay, the system named is MDA-MB-435 melanoma. The assay can be described thus: NCI-60 one-dose screen, 48 h (100 = growth as untreated, 0 = no growth, -100 = all killed). The following applies: 10 µM unless noted. As to the method:
Growth inhibition of the MDA-MB-435 human Melanoma tumor cell line is measured as a screen for anti-cancer activity. Cells are grown in 96 well plates and exposed to the test compound for 48 hours. Compounds are tested at a single concentration, which is 10^-5 M for most compounds. The reported endpoint is percent growth (GI% or GIPRCNT), where numbers from 0 - 100% represent growth inhibition, and numbers from -100% - 0 represent cell death. For example, a value of 40 represents 60% growth inhibition. A value of 0 means no net growth occurred over the course of the experiment. A value of -40 indicates 40% of cells at the beginning of the experiment died by the end of the experiment. A value of -100 means all cells are dead at the end of the experiment.
NCI-60 Human Tumor Cell Lines Screen was performed using the standard one-dose NCI protocol, which is described in more detail at https://dtp.cancer.gov/discovery_development/nci-60/default.htm.
Compounds with GIPRCNT values below 10 were considered active. Activity score was based on GIPRCNT using the following formula: […]
Score is 0 for GIPRCNT values of 100 or above, 50 for GIPRCNT values of 0, and 100 for GIPRCNT values of -100.
Regarding `COC1CCN(Cc2ccc3c(NNC(=O)c4cnccn4)nc4cc(F)ccc4n23)C1` (stereo not given), the growth is 37.2% (inactive). With `Clc1ccc(-c2cn3cc(Cc4ccc(Cl)c(Cl)c4)sc3n2)cc1`, the growth was 35% (inactive).

For `O=C1Nc2ccccc2Oc2ccc(S(=O)(=O)CC3CO3)cc21` (stereo not given), the growth was 46.3% (inactive). Regarding `CCOC(=O)c1c(Nc2ccccc2)nn2c(N)c(C#N)c(-c3ccc(Cl)cc3)nc12`, the growth was 70.3% (inactive). With `COc1cc(N=Cc2sc(Nc3nccs3)nc2O)cc(OC)c1OC`, the growth is 87.9% (inactive). To `O=C(N/N=C/c1cccs1)c1[nH]c2ccc(Br)cc2c1-c1ccccc1` belongs -26.1% (active). In the case of `CCOC(=O)c1c(Nc2ccccc2)nn2c(-c3ccco3)c(C#N)cnc12`, the growth is 93% (inactive). For the compound `Cc1ccc(C(=O)Nc2cccc(C(F)(F)F)c2)cc1Nc1nc(-c2cnccn2)nc2c1cnn2C`, the growth was 35.9% (inactive). Next, `CN(C)CCCOc1c2ccccc2nc2c1oc1ccc(Cl)cc12`: -19.8% (active); `CC(=O)Oc1ccccc1C(=O)Nc1cc(C(C)C)ccc1C`: 11.1% (inactive); `N#Cc1nc(-c2ccccc2)oc1S(N)(=O)=O`: 42.5% (inactive).

In the case of `O=C(CSc1nc2sc3c(c2c(=O)n1-c1ccc(Cl)cc1)CCCC3)NNC(=O)Nc1ccc(Cl)c(C(F)(F)F)c1`, the growth was 46.8% (inactive). Consider `OC1CCN(CCCOc2c3ccc(Cl)cc3nc3c2oc2ccc(Cl)cc23)CC1`, for which the growth is -70.4% (active). Next, `COc1cc(OC)c(C2C(Cl)C(=O)N2Nc2ncnc3ccccc23)cc1OC` (stereo not given): 96.2% (inactive).

On to `COC(=O)C(Cc1ccccc1)NS(=O)(=O)/N=C1\NC(=O)NC1=C(Cl)Cl` (stereo not given), for which the growth was 105% (inactive).

Take `O=C(Oc1ccc2ccc(=O)oc2c1)c1ccc(Cl)cc1`: the growth is 109% (inactive). For `O=C(N/N=C/c1ccco1)c1[nH]c2ccc(Br)cc2c1-c1ccccc1`, the growth was 0.898% (active). To `C#Cc1nc(C2=C(C)C(OC(=O)CCC(=O)O)CC2)cs1` (stereo not given) belongs 106% (inactive); to `C/C(=C(/c1ccc(Cl)cc1)c1ccc(OCCN)cc1)c1ccc(C)cc1`, 97.3% (inactive).

In the case of `CCCC(=O)NC(c1ccc(N(CC)CC)cc1)c1cc(C)c2cccnc2c1O` (stereo not given), the growth is 34.8% (inactive). For the compound `CCN1C(=S)N(CC)C2C1N=C(SC)N2/N=C/C=C/c1ccccc1[N+](=O)[O-]` (stereo not given), the growth was 94.4% (inactive). Take `CC(=NNc1ncnc2ccccc12)c1ccc(S(C)(=O)=O)cc1`: the growth is 106% (inactive).

Regarding `O=C(Nc1nc2ccc(O)cc2s1)c1cccc(C(F)(F)F)c1`, the growth is 44.7% (inactive).

For `CN1CCc2c(sc3ncnc(N/N=C/c4ccc(Cl)c(Cl)c4)c23)C1`, the growth was 11.6% (inactive). Take `O=[N+]([O-])c1ccc(O)c2ncccc12`: the growth is 40% (inactive). Take `CS(=O)(=O)c1ccc(-c2nc3ccccn3c2C=Nc2ccc(Cl)cc2)cc1`: the growth was 56.7% (inactive). Consider `N#Cc1c(-c2ccc(F)cc2)nc2c(C#N)c(Nc3ccccc3)nn2c1N`, for which the growth is 95.5% (inactive).

Consider `C=CCn1c(SCC(=O)c2ccc(Br)cc2)nnc1-c1c[nH]c2ccccc12`, for which the growth is 108% (inactive). Next, `Cc1nc(-c2cc3ccccc3oc2=O)ccc1C(=O)/C=C/c1ccccn1`: 70.8% (inactive). Take `O=C1Nc2ccc(Cl)cc2/C1=C/c1ccc(OCC(=O)c2ccc(Br)cc2)cc1`: the growth was 99.1% (inactive). To `COc1cccc(-c2nn(-c3ccccc3)cc2-c2ccnc(N3CCN(C(=O)c4ccccc4)CC3)c2)c1` belongs 17% (inactive); to `O=C1Nc2cc(Cl)ccc2/C1=C\c1ccc(OCc2ccc([N+](=O)[O-])cc2)cc1`, 80.2% (inactive). Next, `Nc1nc(N)c2c(n1)NC(c1ccc(C(F)(F)F)cc1)CC(c1ccc(Nc3nc(NCCO)nc(Nc4ccc(Cl)cc4)n3)cc1)=N2` (stereo not given): -61.5% (active); `CC(O)C(NC(=O)C1CCCN1C(=O)CNC(=O)C1CC(=O)NCC(=O)NC(Cc2c[nH]c3ccccc23)C(=O)NC(Cc2ccc(O)cc2)C(=O)NCC(=O)NC(CO)C(=O)NC(CCC(N)=O)C(=O)NC(Cc2c[nH]c3ccccc23)C(=O)N1)C(=O)NCC(=O)NC(CCC(N)=O)C(=O)NC(CCCNC(=N)N)C(=O)NC(CC(=O)O)C(=O)O` (stereo not given): 100% (inactive); `CCCC(=O)NC(c1cccc(N(C)C)c1)c1cc(C)c2cccnc2c1O` (stereo not given): 77.6% (inactive). In the case of `CN(C)CCCOc1c2ccc(Cl)cc2nc2c1oc1ccccc12`, the growth was -51.9% (active). On to `CC(C)(C)Nc1nc2c(OCCc3ccccc3)cccn2c1-c1cccc(F)c1`, for which the growth was 2.41% (active). With `COc1ccc(-c2nn3c(-c4ccccc4F)nnc3s2)cc1`, the growth was -4.46% (active). `c1ccc2c(NCCCn3ccnc3)c3oc4ccccc4c3nc2c1`: the growth was 3.7% (active). `COc1cc(/C=C/C(=O)c2ccc(C)cc2)ccc1Oc1nc(NCCO)nc(N2CCOCC2)n1`: the growth was 33.1% (inactive).
